Our source for the inhibition values is PubChem BioAssay AID2328 (The Scripps Research Institute Molecular Screening Center, 2010).

The other results are listed elsewhere or left out. Calls of active or inactive are those of the source.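 Rule for the calls: active = mean inhibition over triplicates above a set limit taken from the primary EBNA-1 screen (cut at about 37% in these data); inactive = the rest.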

Sequence of Lytic switch protein BZLF1 (Epstein-Barr virus (strain B95-8)) (P03206 whole entry, looked up): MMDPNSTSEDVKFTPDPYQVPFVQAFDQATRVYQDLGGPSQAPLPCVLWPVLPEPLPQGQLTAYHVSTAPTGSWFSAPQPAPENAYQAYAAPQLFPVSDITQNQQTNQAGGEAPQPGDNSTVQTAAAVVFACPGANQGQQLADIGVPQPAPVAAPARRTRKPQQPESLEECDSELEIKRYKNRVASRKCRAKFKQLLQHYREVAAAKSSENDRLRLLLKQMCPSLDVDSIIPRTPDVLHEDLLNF

This assay has as its target Lytic switch protein BZLF1 (Epstein-Barr virus (strain B95-8)) (UniProt P03206). As to the kind of experiment: blockers of Zta binding to ZRE DNA – biochemical, fluorescence polarization, triplicate, counter-screen for EBNA-1 inhibitor project (AID 2328).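 Note: purified full length Zta protein with Cy5 labeled ZRE DNA probe; 0% = Zta with DMSO and 100% = wells lacking Zta protein; inhibitors lower polarization by freeing the labeled DNA probe.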 Particulars: Cy5 fluorescence polarization, at 11.1 µM, hits give high values. For orientation: Polarisation of emitted light reports the rotation of a fluorescent probe.
`CCOc1cccc(SCc2noc(C(=O)NC(C)C)c2C(=O)O)c1`: the inhibition (commonly the drop in the measured response relative to a control, in per cent) was 2.79% (inactive).

For the molecule `COc1ccc(C(=O)Nc2cccc(NC(=O)c3ccc(OC)cc3OC)n2)c(OC)c1`, the inhibition is 7.79% (inactive).

On to `CCc1nccn1S(=O)(=O)c1cccc([N+](=O)[O-])c1`, for which the inhibition is 0.63% (inactive).

Turning to `COc1ccc(C(=O)CSc2nnc(NC(=O)C3CC(=O)N(c4cccc(OC)c4)C3)s2)cc1` (stereo not given), the inhibition is -0.54% (inactive).

As for `CC(=O)Nc1ccc(S(=O)(=O)NCC(=O)OCc2cc(=O)oc3ccc4ccccc4c23)cc1`, the inhibition was 7.35% (inactive).

Turning to `CCOC(=O)c1ccc(NC(=O)C2CC(=O)Nc3nc4ccccc4n32)cc1` (stereo not given), the inhibition is -17.7% (inactive).

Take `CC(=O)c1c(C)[nH]c(C(=O)OCC(=O)Nc2sc3c(c2C#N)CCCC3)c1C`: the inhibition was 5.6% (inactive).

Turning to `Cc1ccc(C(=O)NNC(=O)c2cc3cc4ccccc4nc3s2)cc1`, the inhibition is 7.01% (inactive).

Consider `CCOc1ccc(OCC)c(NC(=O)C(NS(=O)(=O)c2ccc3c(c2)oc(=O)n3C)C(C)C)c1` (stereo not given), for which the inhibition is 22.3% (inactive).

`C/C(=N\N=C(N)N)c1ccc(Cl)cc1`: the inhibition was 1.14% (inactive).

Regarding `COc1ccc(-c2ccc(Nc3ccc(S(=O)(=O)N4CCCC4)cc3)nn2)cc1OC`, the inhibition was -8.43% (inactive).

Turning to `CCOc1ccc(NC(=O)c2ccc(NC(=O)COC(=O)c3ccc(NC(=O)CC#N)cc3)cc2)cc1`, the inhibition is 6.56% (inactive).

For `O=C(Nc1cccc(NC(=O)c2ccc(Br)cc2)c1)c1ccccc1`, the inhibition was 4.83% (inactive).

For `COc1ccc(C)cc1NC(=O)NCc1ccccn1`, the inhibition is -2.35% (inactive).

With `CCOc1[nH]n(-c2ccc(Cl)cc2)c(=O)c1C=Nc1ccc(O)cc1`, the inhibition was 6.97% (inactive).
